Bioassay records as filed in PubChem.
FMDV antiviral – High Throughput Screening for Foot and Mouth Disease Virus Antivirals. FMDV antiviral cell-based qHTS. Potency, µM (titrated, usually from 57.9 µM), for inactives: at the top dose activity change, negative = inhibition, actives largely listed as inhibitors. hit rate 1.2% among 410,000. AID 1159524, 2015; calls by dose curve; tested in HEK293T cells; note: read-out not given here; potency is the fitted concentration of half-maximal effect; nearly all actives have a fitted effect of over 45% in size
VACV Venus inh – qHTS for Stage-Specific Inhibitors of Vaccinia Orthopoxvirus: Venus Reporter Primary qHTS. Potency, µM (top dose mostly 36.5 µM), without a hit: at the highest dose activity change, negative = inhibition, hits mostly inhibitors. AID 720580, 2013. hit rate 0.46% among 330,000. Vaccinia virus Venus reporter expression, fluorescence; calls by dose curve; tested in A549 cells; note: potency is the fitted concentration of half-maximal effect; nearly all actives have a fitted effect of over 30% in size
MARV entry inh – qHTS for inhibitors of binding or entry into cells for Marburg Virus | Marburg virus pseudotyped entry inhibition, cell reporter | Potency, µM (highest dose often 37.8 µM), inactives show top-dose activity change, negative = inhibition, most hits filed as inhibitors | hit rate 1.8% among 300,000; calls by dose curve; tested in HEK293 cells; note: potency is the fitted concentration of half-maximal effect
HCMV antiviral – qHTS Assay for inhibitors of the human cytomegalovirus (HCMV); activity change, negative = inhibition, % at 57.5 µM; HFF cells, HCMV-luciferase reporter, 72 h; hits give low values; hit rate 4.5% among 410,000; in the data active = activity change below about -60%; inconclusive = no clear call, values can overlap the other calls; inactive = above about -39%
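HFF cells seeded 16 h at 37C, treated with compounds, infected with luciferase-reporter HCMV at MOI 1 PFU/cell; luciferase read at 72 h post infection, normalized to buffer-only and Salinomycin controls.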
Vaccinia mCherry – qHTS for Stage-Specific Inhibitors of Vaccinia Orthopoxvirus: mCherry Reporter Primary qHTS | AID 720579, 2013 | Potency, µM (top dose mostly 36.5 µM), without a hit: top-dose activity change, negative = inhibition, most hits filed as inhibitors | hit rate 0.63% among 310,000 | Vaccinia virus mCherry reporter infection, fluorescence; calls by dose curve; tested in A549 cells; note: potency is the fitted concentration of half-maximal effect; nearly all actives have a fitted effect of over 35% in size
Lassa entry inh – qHTS for Inhibitors of binding or entry into cells for Lassa Virus | Lassa virus pseudotype entry inhibition, cell reporter | Potency, µM (series often up to 37.9 µM), inactives show top-dose activity change, negative = inhibition, most hits filed as inhibitors | hit rate 1.2% among 300,000 | AID 540256, 2011; calls by dose curve; tested in HEK293 cells; note: potency is the fitted concentration of half-maximal effect; nearly all actives have a fitted effect of over 50% in size
Active calls of the source: *; [ ] = another dose, or the depositor's remark. Only some compounds are listed: those with a hit (about 6.5% of all), similar ones and a draw of the others. % is set by controls: 0 for no effect and ±100 for the full control effect.

Screening CCS(=O)(=O)N1CC2(C1)CN(S(=O)(=O)c1ccc(C)cc1)[C@@H](CO)c1[nH]c3cc(OC)ccc3c12 returned HCMV antiviral 3.0.
For O=C(Nc1cnns1)Oc1ccccc1 the results were FMDV antiviral -17.4%, VACV Venus inh -11.8%, HCMV antiviral -22.5 and Vaccinia mCherry -12.7%.
`Cc1[nH]n(-c2ccc(Br)cc2)c(=O)c1/C=N/NC(=O)c1ccccc1` gave FMDV antiviral -5.1% and HCMV antiviral -98.3*.
CCOC1OC(=O)C(Cl)=C1Nc1ccccc1C (stereo unspecified) was read as FMDV antiviral -9.2%, VACV Venus inh -1.4%, MARV entry inh inconclusive, HCMV antiviral -31.8, Vaccinia mCherry -20.6% and Lassa entry inh 13.8%.
Screening Cc1ccc(C(C)C)c(OCC(=O)Nc2cc(-c3nc4ccccc4[nH]3)ccc2C)c1 returned FMDV antiviral inconclusive, VACV Venus inh -27.7%, MARV entry inh inconclusive, HCMV antiviral inconclusive, Vaccinia mCherry -20.7% and Lassa entry inh inconclusive.
CC1C(=O)N(Cc2ccc(F)cc2)c2ccccc2N1C(=O)c1c(F)cccc1F (stereo unspecified) was read as FMDV antiviral 22.4µM* and HCMV antiviral -72.9*.
For COc1cc2c(cc1OC)C(COc1ccc(F)cc1)N(C(=O)c1cccc(F)c1)CC2 (stereo unspecified) the results were FMDV antiviral -19.1%, VACV Venus inh -10.6%, HCMV antiviral -17.8, Vaccinia mCherry -3.1% and Lassa entry inh -19.2%[46.1 µM].
N=c1n(CCN2CCCCC2)c2ccccc2n1CC(O)c1ccco1 (stereo unspecified) was read as FMDV antiviral -6.0%, VACV Venus inh -17.9%, MARV entry inh inconclusive, HCMV antiviral -66.7*, Vaccinia mCherry -27.8% and Lassa entry inh inconclusive.
For COc1ccccc1C1CCCN1Cc1nc(-c2ccc(C)s2)oc1C (stereo unspecified) the results were FMDV antiviral -19.5%, VACV Venus inh 36.0%, MARV entry inh inconclusive, HCMV antiviral -98.9*, Vaccinia mCherry inconclusive and Lassa entry inh 3.55µM*.
`CCCOc1ccc(-c2nnc(-c3cccs3)o2)cc1` gave FMDV antiviral 0.0%, VACV Venus inh 39.4%, MARV entry inh -0.8%[46.1 µM], HCMV antiviral 70.8 and Lassa entry inh 2µM*.
Cc1ccc(COC(=O)c2nn(C)c(=O)c3ccccc23)cc1 was read as FMDV antiviral inconclusive, VACV Venus inh -19.6%, MARV entry inh 26.5%[46.1 µM], HCMV antiviral -92.0*, Vaccinia mCherry -16.9% and Lassa entry inh inconclusive.
`COc1oc(C(=O)NC2CCCCC2)c(-c2ccc(Cl)cc2)c1S(=O)(=O)c1ccccc1` gave FMDV antiviral 14.2%, VACV Venus inh -9.1%, MARV entry inh -0.5%, HCMV antiviral -64.2*, Vaccinia mCherry inactive and Lassa entry inh -7.0%.
CCOc1ccc(CNC(=O)C2CCCN(c3nn4cc(-c5ccc(F)cc5)nc4s3)C2)cc1 (stereo unspecified) was read as FMDV antiviral -9.8%, VACV Venus inh -20.4%, HCMV antiviral active, Vaccinia mCherry -18.4% and Lassa entry inh inconclusive.
O=C(c1cccc(Cl)c1)N1CCCC(Cn2cc(C(=O)N3CCCC3)nn2)C1 (stereo unspecified) was read as FMDV antiviral 13.9%, VACV Venus inh 0.0% and Vaccinia mCherry -4.1%.
Cc1cc(SCc2ccc(F)cc2)nc(=O)[nH]1 was read as FMDV antiviral 0.8% and HCMV antiviral -3.8.
Cc1cc(-c2ccccc2)nc(N/N=C/c2ccc(O)cc2O)n1 was read as FMDV antiviral -10.9%, VACV Venus inh inconclusive, MARV entry inh inconclusive, HCMV antiviral -17.0, Vaccinia mCherry inconclusive and Lassa entry inh -18.1%[46.1 µM].
CC(=O)c1ccc(C(=O)NCC2Cc3cccc(-c4ncccn4)c3O2)cc1 (stereo unspecified) was read as FMDV antiviral 5.9%, VACV Venus inh 5.2% and Vaccinia mCherry -10.3%.
Screening Cc1cc(C)cc(NC(=O)CSc2nc3c([nH]c4ccccc43)c(=O)n2-c2ccc(F)cc2)c1 returned FMDV antiviral 0.0%, VACV Venus inh -4.0%, HCMV antiviral -88.0*, Vaccinia mCherry -13.5% and Lassa entry inh -23.3%[46.1 µM].
For Cc1onc(-c2ccccc2Cl)c1C(=O)Oc1cc(N)n(S(=O)(=O)c2ccc(F)cc2)n1 the results were FMDV antiviral 31.6µM*, VACV Venus inh -25.8%, MARV entry inh inconclusive, HCMV antiviral 30.8, Vaccinia mCherry inconclusive and Lassa entry inh -20.2%.
`Cn1c(=O)c2[nH]c(CCCCCCCCc3nc4ccccc4[nH]3)nc2n(C)c1=O` gave FMDV antiviral 12.6µM*, VACV Venus inh -26.6%, MARV entry inh inconclusive, HCMV antiviral -91.2*, Vaccinia mCherry inconclusive and Lassa entry inh 11.2µM*.
C=CCC(O)c1nc(C(=O)Nc2ccc(F)cc2)cs1 (stereo unspecified) was read as HCMV antiviral -13.8.
O=C(CCS(=O)(=O)c1nc(-c2cccs2)cc(C(F)(F)F)n1)Nc1ccc(F)c(Cl)c1 was read as FMDV antiviral 35.5µM*, VACV Venus inh -16.2%[7.34 µM], MARV entry inh 26.8%[46.1 µM], HCMV antiviral -99.0*, Vaccinia mCherry -23.1%[7.34 µM] and Lassa entry inh inconclusive.
COc1cc(-c2noc(-c3ccc(N(C)C)c([N+](=O)[O-])c3)n2)cc(OC)c1OC was read as FMDV antiviral -29.3%, VACV Venus inh -13.3%, MARV entry inh -11.5%[46.1 µM], HCMV antiviral 4.4, Vaccinia mCherry -8.7% and Lassa entry inh 1.6%[46.1 µM].
O=C(NCc1ccco1)C(c1cccs1)N(Cc1ccccc1)C(=O)Cn1nnc2ccccc21 (stereo unspecified) was read as FMDV antiviral -1.8%, VACV Venus inh -21.5%, MARV entry inh -13.5%, HCMV antiviral -62.4* and Lassa entry inh -15.2%.
Screening COc1cccc([C@H]2NC(=O)C[C@@H]3C[C@@H](C)[C@@H](c4cccc(OC)c4)N3C(=O)C=CC[C@@H]2C)c1 returned MARV entry inh 7.9%[14.2 µM] and Lassa entry inh inconclusive.
`CCN(CC)C(=O)Cn1cc(SCC(=O)Nc2cccc(C)c2)c2ccccc21` gave FMDV antiviral -27.7%, VACV Venus inh -4.6%, HCMV antiviral 7.8, Vaccinia mCherry 1.7% and Lassa entry inh inconclusive.
For O=c1c(O)cc(C2Oc3cc(O)cc(O)c3CC2O)cc2c(C3Oc4cc(O)cc(O)c4CC3O)cc(O)c(O)c12 (stereo unspecified) the results were FMDV antiviral -9.3%, VACV Venus inh -19.6% and Vaccinia mCherry -26.9%.
`COc1ccccc1N1CCN(C(=O)CN2C(=O)c3cccc4cccc(c34)C2=O)CC1` gave FMDV antiviral inconclusive, VACV Venus inh -2.2%, MARV entry inh inconclusive, HCMV antiviral -2.6, Vaccinia mCherry -16.0% and Lassa entry inh inconclusive.
